For 86 compounds, inhibition results are on record in PubChem BioAssay AID1117264 (The Scripps Research Institute Molecular Screening Center, 2014).

The term inhibition denotes the drop in the measured response relative to a control, in per cent.

Out of some 89,000 compounds screened, about 440 (0.49%) were called active. Only a selection was taken, and actives are over-represented in it overall. A number with no mark means an inactive call.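 Rule for the calls: active = inhibition above the mean inhibition across all screened compounds plus 3 SD (cut at about 11% in these data); inactive = the rest.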

Chain of RNA-editing ligase 1, mitochondrial (Trypanosoma brucei brucei) (P86926 whole entry, looked up): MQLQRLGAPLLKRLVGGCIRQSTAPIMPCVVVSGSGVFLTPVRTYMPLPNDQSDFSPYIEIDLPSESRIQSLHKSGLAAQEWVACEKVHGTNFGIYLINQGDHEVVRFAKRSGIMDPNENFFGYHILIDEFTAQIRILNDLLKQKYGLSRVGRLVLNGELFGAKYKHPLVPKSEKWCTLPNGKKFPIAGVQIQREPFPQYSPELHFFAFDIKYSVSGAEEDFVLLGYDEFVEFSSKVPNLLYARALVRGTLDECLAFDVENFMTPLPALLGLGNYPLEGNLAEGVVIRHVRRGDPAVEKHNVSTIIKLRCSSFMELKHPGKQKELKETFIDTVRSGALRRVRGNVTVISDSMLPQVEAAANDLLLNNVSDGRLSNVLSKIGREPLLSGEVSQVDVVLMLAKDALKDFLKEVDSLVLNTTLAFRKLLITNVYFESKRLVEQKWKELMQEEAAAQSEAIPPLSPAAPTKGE

This assay has as its target RNA-editing ligase 1, mitochondrial (Trypanosoma brucei brucei) (UniProt P86926). The assay is described as follows: T. brucei editing ligase REL1 blockade – biochemical, FRET fluorescence, primary screen (AID 1117264).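 Note: 0% = plate median of test wells and 100% = NSC42067 control.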 To be noted: TbREL1 RNA ligation, at 9.66 µM, hits give high values.
For `O=C(CSc1nnc(COc2ccccc2)n1Cc1ccco1)c1ccc2ccccc2c1`, the inhibition was 2.5%. The result for `CC(=O)Nc1ccc(NC(=O)CSC2=NS(=O)(=O)c3ccccc3N2)cc1` reads 2.64%.

`CC(C#N)OC(=O)c1cccnc1SCC(=O)Nc1ccc2c(c1)OCO2` (stereo unspecified): the inhibition is -2.63%. On to `CC1CCN(S(=O)(=O)c2ccc3[nH]c(=O)ccc3c2)CC1`, for which the inhibition was 2.13%. As for `CC1(C)CC(N2CCN(C(c3ccccc3)c3ccccc3)CC2)=CC(=[N+]2CCCCC2)C1`, the inhibition is 20.5% (active). On to `O=C(Nc1ccon1)c1nc[nH]c1C(=O)NCc1ccccc1`, for which the inhibition is 5.43%. As for `CC(=O)Nc1ccc(-c2csc(NC=C3C(=O)OC(C)(C)OC3=O)n2)cc1`, the inhibition is 0.47%. Regarding `Cc1ccc(NC(=O)C(C)Sc2nnc(C3CC3)n2C2CC2)cc1S(=O)(=O)N1CCOCC1` (stereo unspecified), the inhibition was 5.95%. Regarding `CCC(C)NCC(=O)Nc1ccc([N+](=O)[O-])cc1C(=O)Nc1ccccc1F` (stereo unspecified), the inhibition was 1.57%.

Take `CC(=O)O[C@@]1(C(C)=O)CCC2[C@H]3C=C(C)C4=CC(=O)CC[C@@]4(C)C3CC[C@]21C` (stereo partly specified): the inhibition is 2.86%. Regarding `COc1ccc(OC)c(NC(=O)c2cccc(S(=O)(=O)N3CCN(C(C)=O)CC3)c2)c1`, the inhibition was -0.85%. Consider `CC[C@@H](C)[C@@H]1CN([C@@H](C)CN2CCC[C@H]2CN2C(N)=NC[C@H]2C(C)C)C(=N)N1CCc1ccc(Cl)c(Cl)c1`, for which the inhibition was 14% (active). Turning to `CCOC(=O)C1CCN(CC(=O)Nc2ccc(OC)c(S(=O)(=O)N3CCCCC3)c2)CC1`, the inhibition was 2.37%. Take `O=C(NCC(c1ccco1)N1CCc2ccccc21)c1cccc(F)c1` (stereo unspecified): the inhibition is -8.09%.

Regarding `CCOC(=O)COc1cc(OCC(=O)OCC)c2c(=O)cc(-c3ccccc3)oc2c1`, the inhibition was 2.07%. Turning to `COC(=O)C1=C(C)N(Cc2ccc(F)cc2)C(=S)NC1c1cccc(Cl)c1` (stereo unspecified), the inhibition was -6.48%. As for `O=C1CC(N2CCN(C(c3ccccc3)c3ccccc3)CC2)C(=O)N1` (stereo unspecified), the inhibition was 4.81%.

Regarding `Cc1cccc(NC(=S)N2CCCC(c3nc4ccccc4[nH]3)C2)c1` (stereo unspecified), the inhibition is -6.41%. As for `COc1ccc(N(Cc2ccc(N(C)C)cc2)C(=O)c2ccc(S(C)(=O)=O)cc2)cc1`, the inhibition is -9.41%.

Take `COCCN(Cc1ccccc1)C(=O)Cc1ccc(S(=O)(=O)N2CCOCC2)s1`: the inhibition is -2.32%.

For `CCOC(=O)[C@H]1[C@H]2COc3ccc(Cl)cc3[C@@H]2N2C(=O)c3cc(C)ccc3NC(=O)[C@@]12C`, the inhibition is -1.49%. As for `COC(=O)C1=C(C)N(Cc2cccc(C(F)(F)F)c2)C(=NCc2ccccc2)NC1c1ccc(Cl)cc1` (stereo unspecified), the inhibition is 10.5%.

As to `O=C1CCC/C=C\C[C@@H](CC(=O)N(CCO)Cc2ccccc2)C(=O)NCCO1`, the inhibition is 3.07%.

Take `CCCCn1nnnc1C(c1ccccc1)N1CCN(c2ccccc2OC)CC1` (stereo unspecified): the inhibition is 0.09%. Turning to `O=C(NC1CCC(O)CC1)c1ccccc1OCc1ccc(F)cc1` (stereo unspecified), the inhibition was -4.15%. The result for `O=C(CSc1nc2sc3c(c2c(=O)n1-c1ccccc1)CCCC3)NN=Cc1ccc(OCc2ccccc2)cc1` reads 0.03%; that for `Cc1ccccc1NC(=S)N(CCCN1CCOCC1)Cc1cccs1`, -3.36%; that for `Nc1c(Cl)cc(-c2csc(N3CCCC3c3nc4cc(Cl)c(Cl)cc4n3CCOCCO)n2)cc1Cl` (stereo unspecified), -4.69%.

For `O=C(COC(=O)/C=C/c1ccc2c(c1)OCO2)NC1CCS(=O)(=O)C1` (stereo unspecified), the inhibition was -1.84%. `Cc1nc(C)c(C(=O)Nc2cccc(C)c2C)o1`: the inhibition is -2.18%. The result for `O=C(O)COCC(=O)NCc1csc2ccc(Cl)cc12` reads 2.32%; that for `O=C(CSc1nc(O)c(Cc2ccccc2)c(=O)[nH]1)Nc1nc2c(s1)CCCC2`, -3.09%; that for `CCCC[C@@H]1CN=C(N)N1CCCC`, 8.04%. For the compound `COc1cccc(CNC(=O)COC(=O)CN2C(=O)NC3(CCCCC3C)C2=O)c1` (stereo unspecified), the inhibition is 1.52%.

As to `CCC1CCCCN1CCCNC(=O)C1CCC(Cn2c(=O)[nH]c3ccccc3c2=O)CC1` (stereo unspecified), the inhibition was 0.83%.

Turning to `COc1ccc(C2COC(=O)C2=N)c(NC(=O)c2ccccc2)c1` (stereo unspecified), the inhibition was -1.11%. The result for `COc1cccc(CNC(=O)C2CCCN(c3ncnc4c3nc3n4CCCCC3)C2)c1` (stereo unspecified) reads 0.12%; that for `Cc1ccc(Cn2c(C)c(C(=O)NCc3ccccc3C(F)(F)F)sc2=O)cc1`, 0.6%; that for `CCCOc1cccc(C(=O)Nc2ccccc2C(=O)N2CCN(C)CC2)c1`, 0.64%.

`Cc1ccccc1N1CCN(C(=O)c2cccnc2)CC1`: the inhibition was -0.77%.

Consider `CN(CC(=O)Nc1ccccc1[N+](=O)[O-])Cc1ccc(Br)cc1`, for which the inhibition was 1.93%. With `Cc1cc(C)cc(N(CC(=O)NC2CCCC2)C(=O)CCC(=O)Nc2cc(C)on2)c1`, the inhibition is 0.2%. For `COc1cc(/C=C/C(=O)OCC(=O)NC2CC2)cc(OC)c1OC`, the inhibition is 8.18%. With `O=C(CSc1ccc([N+](=O)[O-])cn1)Nc1ccc(N2CCOCC2)c(Cl)c1`, the inhibition is 4.47%. Next, `Nc1ccc2nc3c(=O)[nH]c(=S)[nH]c3nc2c1`: 50.5% (active).

`Cc1cc(NC(=O)CN2C(=O)NC(C)(CCc3ccccc3)C2=O)no1` (stereo unspecified): the inhibition was 0.2%.

As for `COC(=O)C1CN(CCc2ccccc2)CCS(=O)(=O)N1Cc1cccc(Cl)c1` (stereo unspecified), the inhibition is 1.04%. With `O=C(NN=Cc1ccc([N+](=O)[O-])cc1)C1CC1`, the inhibition is -3.07%.

Take `Nc1nonc1-n1nnc(C(=O)N/N=C/C2CCCCC2)c1-c1ccccc1`: the inhibition is 2.56%. On to `CCCN(CCC)C(=S)Nc1cc(C(=O)OC)ccc1C(=O)OC`, for which the inhibition is -1.86%. Next, `CCC(C)C(N=C1NS(=O)(=O)c2ccccc21)C(=O)N1CCC(C)CC1` (stereo unspecified): -0.06%. Consider `O=C(Nc1n[nH]c(C(F)(F)F)n1)c1cccs1`, for which the inhibition was 0.59%. Regarding `Cc1c(Cl)cccc1NC(=O)NCCCN1CCCC1=O`, the inhibition is 5.26%.

As for `O=C(Nc1cccc(F)c1)NC1CCCCCCC1`, the inhibition was 12% (active). As for `CC1CCN(C(=O)COC(=O)c2cc(S(=O)(=O)N3CCOCC3)ccc2Cl)CC1`, the inhibition is -2.18%. Next, `COc1ccccc1/C=C/C(=O)OCC(=O)NC1CCCCCC1`: 1.81%; `COC(=O)c1cc(S(=O)(=O)N2CCN(C(=O)C3CCCO3)CC2)cn1C` (stereo unspecified): 0.88%. For `Cc1c(CCC(=O)N[C@@H](CC(C)C)C(=O)O)c(=O)oc2c(C)c3oc4c(c3cc12)CCCC4`, the inhibition is 0.56%.

As for `COc1ccc(S(=O)(=O)N2CCOCC2)cc1NC(=O)CC1CC2CCC1C2` (stereo unspecified), the inhibition is -2.41%. Next, `COc1ccc(-c2cc(-c3nnc(SCC(=O)Nc4cccc5ccccc45)n3N)[nH]n2)cc1`: -2.51%. `O=C1NC[C@H](Cc2ccc(O)cc2)N(C[C@H]2CCCN2C[C@H](Cc2ccccc2)N2C[C@H](Cc3ccccc3)N(CCc3ccccc3)C(=O)C2=O)C1=O`: the inhibition was -1.45%. As to `O=C(Nc1ccc2nccnc2c1)c1ccco1`, the inhibition is -2.66%. As for `CCOC(=O)C1=C(CC)Nc2ccccc2N=C1N`, the inhibition is 3.99%. Regarding `Cc1ccc(NC(=O)CN(C)C(=O)COC(=O)C(C)(C)Oc2ccc(Cl)cc2)cc1`, the inhibition is 1.09%.

Turning to `Cc1c(S(=O)(=O)NC(C)c2ccccc2)c(=O)n(C)c(=O)n1C` (stereo unspecified), the inhibition is 0.77%.

On to `CC1=C(C(=O)N(C)C)C(c2ccccc2OC(F)F)NC(=O)N1` (stereo unspecified), for which the inhibition was -1.25%.

Take `CCn1c(=S)sc2c(=O)n(CC(=O)Nc3ccc(OC)cc3)c(C)nc21`: the inhibition was -1.47%. Next, `COc1cc(NC(=O)C2CCCN(S(=O)(=O)c3ccc(C(C)(C)C)cc3)C2)cc(OC)c1` (stereo unspecified): 5.8%.

For `COC(=O)CN1C(=O)[C@H]2[C@@H](/C=C/c3ccccc3)N3C(=O)CN(CC4CC4)C(=O)[C@@]3(Cc3ccccc3)[C@H]2C1=O`, the inhibition is -1.86%. As to `O=C(Oc1cccc(NC2=NS(=O)(=O)c3ccccc32)c1)c1ccncc1`, the inhibition was 0.38%. For the compound `CC(=O)Nc1ccc(NC(=O)[C@@H](NC(=O)c2cccc(C)c2)C(C)C)cc1`, the inhibition is 1.63%. The result for `COc1ccc(C(C(=O)Nc2c(C)cccc2C)N2CCN(c3ccc(C)cc3)CC2)cc1` (stereo unspecified) reads 23.2% (active). Take `Cc1cc(NC(=O)C(C)N2C(=O)c3ccccc3S2(=O)=O)no1` (stereo unspecified): the inhibition was 3.27%.

Consider `COC(=O)C1=C(C)N(Cc2cccc(C(F)(F)F)c2)C(=NCc2ccccc2)NC1c1ccccc1C(F)(F)F` (stereo unspecified), for which the inhibition is 18.8% (active). For the compound `CCNC(=O)N1CCCC(C(=O)c2ccc(-c3ccccc3)cc2)C1` (stereo unspecified), the inhibition is -3.04%. In the case of `O=C(C1CCCN1S(=O)(=O)c1ccccc1)N1CCc2ccccc2C1` (stereo unspecified), the inhibition is 3.88%. Consider `COc1cc(NS(=O)(=O)c2ccc(NC(C)=O)cc2)cc(OC)c1`, for which the inhibition is 0.52%. As for `O=S1(=O)CC(N2CCN(CCO)CC2)CN1Cc1cn(Cc2cccc(Cl)c2)nn1` (stereo unspecified), the inhibition was 0.87%. For the compound `COc1cc(-c2nnc(NC(=O)C3=COCCO3)o2)cc(OC)c1OC`, the inhibition is 1.27%. Consider `CC(C)C[C@H]1CN=C(Nc2ccccc2)N1CC1CCCCC1`, for which the inhibition is 4.52%.

Regarding `O=C(NCc1ccccc1)C1CCN(C(=O)Cc2ccccc2)CC1`, the inhibition was 0.8%. The result for `CC1CCCCN1C(=O)Cn1c(=O)oc2cc(S(=O)(=O)N3CCCCC3)ccc21` (stereo unspecified) reads -1.44%; that for `O=C(c1ccc(CN2CCOCC2)cc1)N1CCN(c2ccccc2F)CC1`, -3.62%.

As to `COc1ccc(N2C(=O)CC(SC(C)C)C2=O)cc1` (stereo unspecified), the inhibition was -3.91%. As to `O=C(O)c1ccc(S(=O)(=O)N2CCOCC2)o1`, the inhibition was 0.79%. With `CSCCC(NC(=O)COc1ccccc1)C(=O)Nc1ccc(C)cc1` (stereo unspecified), the inhibition was -0.75%.
